These results are taken from PubChem BioAssay AID620 (Sanford-Burnham Center for Chemical Genomics, 2007).

The structures appear in SMILES notation. Hit rate of the full screen: of about 87,000 compounds, about 360 (0.41%) were called active. Rule as the data show it: active = cytotoxicity above about 50%; inactive = the rest. Shown is part of a subset that was picked to be rich in actives.

This assay is described as follows: HT1080 cell viability loss – fluorescence readout (AID 620).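 Also: cells exposed to compound overnight then 4 h with Alamar Blue; 0% = vehicle DMSO and 100% = killing control.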 The following applies: at 10 µM, hits give high values.
Take `Cc1cc(C)c(C)c(S(=O)(=O)NCC(=O)N2CCCC2)c1C`: the cytotoxicity was 6.8% (inactive).

With `CCn1c(SCC(=O)Nc2ccc3c(c2)OCCO3)nnc1-c1ccccn1`, the cytotoxicity was 37% (inactive). For `COc1cc2c(cc1OC)C1Cc3ccc(OC)c(OC)c3CN1CC2` (centres undefined) the value was -0.8% (inactive); for `Cc1cc(-n2c(C)cc(C(=O)COc3ccc4ccc(=O)oc4c3)c2C)no1`, 7.7% (inactive).

Consider `COc1ccc(NC(=O)Cn2nnc(-c3ccccc3NC(=O)c3cccs3)n2)cc1`, for which the cytotoxicity is -14.1% (inactive). For `Cc1cccc(-c2noc(CCC(=O)NCc3ccco3)n2)c1` the value was 7.3% (inactive); for `Cc1cc(C)cc(C(=O)N2CC(=O)Nc3ccccc32)c1`, 63.6% (active); for `O=C(CN(c1ccccc1F)S(=O)(=O)c1ccccc1)NC1CCCCCC1`, -8.6% (inactive). As to `CN1/C(=C\C(=O)c2ccco2)C(C)(C)c2ccccc21`, the cytotoxicity was 9% (inactive).

As for `CCCC1=Nc2cc(C(=O)NCCCOC(C)C)ccc2Sc2ccccc21`, the cytotoxicity was 6.2% (inactive). For `CS(=O)(=O)N1CCN(c2ccccc2NC(=O)c2ccc(-c3ccc(Cl)cc3Cl)o2)CC1` the value was 6% (inactive).

For the compound `CC(=O)Nc1ccc(S(=O)(=O)N2CCCc3ccccc32)cc1`, the cytotoxicity was 23.1% (inactive). For `O=C(c1cccs1)c1no[n+]([O-])c1C(=O)c1cccs1` the value was 73.8% (active); for `CCOc1cc(N2CCOCC2)c(OCC)cc1NC(=O)CCS(=O)(=O)c1ccc(Cl)cc1`, 6.9% (inactive); for `c1ccc2c(c1)c1c3n2CCNC3CCC1` (centres undefined), -2.4% (inactive). For `CC(=O)N1CCn2c3c(c(=O)c4cc(C)ccc42)CCC31` (centres undefined) the value was -5.9% (inactive); for `OCCN1CCN(CCCN2c3ccccc3Sc3ccc(Cl)cc32)CC1`, 22.8% (inactive); for `O=C(Nc1ccc(NC(=O)C2CCCCC2)nc1)c1ccco1`, -0.2% (inactive).

Consider `CC(=O)N1CCN(Cc2ccc(Br)s2)CC1`, for which the cytotoxicity was -4.4% (inactive). Then `CCN(CC)C(=O)CSc1nc2sc(C)c(C)c2c(=O)[nH]1`, with -6.3% (inactive); and `COC(=O)C1=C(C)C(c2ccc(OC)cc2OC)NC(=O)N1` (centres undefined), with 2.9% (inactive); and `O=C1C2ON(c3ccc(Br)cc3)C(c3cccnc3)C2C(=O)N1C1CCCCC1` (centres undefined), with 1.2% (inactive). Then `Cc1ccc(C2CC(=O)Nc3cc4c(cc32)OCO4)o1` (centres undefined), with 40% (inactive). With `CC1CCC(C(C)C)C(OCC(O)CN2CCOCC2)C1` (centres undefined), the cytotoxicity was 2.7% (inactive). Then `CC1(C)OC(=O)N(c2ccccc2)C12C=Cc1cc(Br)ccc1O2` (centres undefined), with -10.5% (inactive); and `O=C(O)c1n[nH]c2c1CCCC2`, with -12.7% (inactive). As to `COc1cc(C2=NOC(C(=O)NCc3cccs3)C2)cc(OC)c1OC` (centres undefined), the cytotoxicity was 58.1% (active).

As for `O=C(NCc1ccco1)C(C(=O)c1ccc(F)cc1)n1ccccc1=O` (centres undefined), the cytotoxicity was -0.6% (inactive).

With `Cc1oc2cc(O)cc(C)c2c(=O)c1-c1cnn(-c2ccccc2)c1`, the cytotoxicity is 33.9% (inactive). For `Cc1ccc(Cc2c(C)nc3nc(SCC(=O)NCc4ccco4)nn3c2C)cc1` the value was 69.7% (active); for `CC(C)CNS(=O)(=O)c1ccc(CCC(=O)N2CCOCC2)cc1`, 2.1% (inactive). Take `Cc1onc(-c2c(F)cccc2Cl)c1C(=O)OCn1nnc2ccccc2c1=O`: the cytotoxicity is -0.3% (inactive). For `O=C(CSc1nc2ccccc2[nH]1)Nc1cc(C(F)(F)F)ccc1N1CCOCC1` the value was -2.4% (inactive); for `COc1ccc(-n2nnnc2S(=O)(=O)CC(=O)N2CCCCC2)cc1`, 54.3% (active). Then `COCCNc1nnc(SCC(=O)c2ccc3c(c2)OCO3)s1`, with 1.3% (inactive); and `COc1cccc(C2=NOC(C(=O)NCc3ccc(F)cc3)C2)c1` (centres undefined), with -1.1% (inactive). Then `O=S(=O)(Nc1ccc(-c2nc3cccnc3s2)cc1)c1cccs1`, with -6.8% (inactive).

As to `N#CC1=C(N)Oc2c(ccc3cccnc23)C1c1cccnc1` (centres undefined), the cytotoxicity was 39.8% (inactive). For `Cn1c(/C=C/c2ccc([N+](=O)[O-])o2)nc2ccccc2c1=O` the value was 85.1% (active); for `COc1ccc(OC)c(N2CC(O)=C(c3nc4ccccc4s3)C2=N)c1`, -5.7% (inactive); for `COc1ccc(C(=O)C(CN2CCOCC2)c2ccccc2)cc1F` (centres undefined), 25.3% (inactive). As to `C[N+]1(CC(=O)Nc2ccc(F)cc2)CCN(C(=O)c2ccco2)CC1`, the cytotoxicity was 15.7% (inactive). For `CCOc1ccccc1OCCCC(=O)Nc1ccc(OC)nc1` the value was 2.4% (inactive). Then `Cc1ccc2[nH]c(-c3ccccc3)cc(=O)c2c1`, with 71.1% (active); and `Cc1cc(C)n2cc(CSc3nc4cc(Cl)ccc4o3)nc2n1`, with 1% (inactive); and `O=C(NCCc1c[nH]c2ccccc12)c1cnc2sccn2c1=O`, with -1.9% (inactive).

For `Cc1cccc(OCCn2c(NC(=O)c3ccco3)nc3ccccc32)c1`, the cytotoxicity was 5.5% (inactive).

With `O=C(Nc1ccc(-c2nc3ccc(NC(=O)c4cccs4)cc3[nH]2)cc1)c1cccs1`, the cytotoxicity is 16.4% (inactive). Then `COc1cccc(-n2nnnc2SCC(=O)NC2CCCC2)c1`, with -4.7% (inactive). As for `CCOc1ccc(NC(=O)CSc2nnc(-c3ccco3)n2C)cc1`, the cytotoxicity is -3.7% (inactive). For the compound `CCOc1ccccc1C1CC(=O)NC2=C1C(=O)CCC2` (centres undefined), the cytotoxicity is 11.2% (inactive). Then `CC(=O)N1CCc2cc(S(=O)(=O)NC(C(=O)Nc3nc(C)cs3)C(C)C)ccc21` (centres undefined), with 11.9% (inactive); and `O=C(NCc1ccccc1)C1CCN(S(=O)(=O)N2CCCCCC2)CC1`, with -5.9% (inactive); and `O=C(Cn1nnc(-c2ccccc2NC(=O)c2cccs2)n1)Nc1ccccc1`, with 0.3% (inactive). For `Cc1cc(NC(=O)COc2ccccc2)n(-c2ccccc2)n1`, the cytotoxicity is 7.7% (inactive).

`COc1ccc(C(=O)Nn2c(C)ccc2C)cc1OC`: the cytotoxicity is -1% (inactive). Then `CCOC(=O)c1sc(Nc2ccccc2)nc1C`, with 15% (inactive). Then `COc1cc(C2C3=C(Nc4ncnn42)c2ccccc2CC3)cc(OC)c1OC` (centres undefined), with 63.8% (active); and `Cc1cc(C(=O)NCCCN2CCOCC2)n(-c2ccccc2)n1`, with -1.5% (inactive). With `COc1ccc(C2=NOC(C(=O)NC(C)C)C2)cc1` (centres undefined), the cytotoxicity is -5.6% (inactive).

`CCOc1ccc(NC(=O)N2CCC(NC(=O)c3ccco3)CC2)cc1`: the cytotoxicity was 4.5% (inactive).

Consider `COc1cc2c(cc1OC)C(c1cccc(OC)c1OC)CC(=O)N2` (centres undefined), for which the cytotoxicity was -0.5% (inactive). As to `Cc1ccc2cc3c(N)c(C(=O)N4CCOCC4)sc3nc2c1`, the cytotoxicity is 3.2% (inactive). For `O=C(Nc1ccccc1N1CCN(C(=O)c2ccc(Cl)cc2)CC1)c1cc2ccccc2o1` the value was 1.6% (inactive). For `COc1ccc(N2CCCCn3c2nc2c3c(=O)[nH]c(=O)n2C)cc1` the value was 3.8% (inactive); for `COc1ccc(OC)c(NS(=O)(=O)c2ccc(N3CCCC3=O)cc2)c1`, 60.6% (active); for `CCc1ccc(OC)c(S(=O)(=O)Nc2ccccc2C)c1`, 3.8% (inactive). Then `Cc1nnc(N2C(=O)C(O)=C(C(=O)c3ccco3)C2c2ccc(C(C)C)cc2)s1` (centres undefined), with -3.4% (inactive); and `CCCCOc1ccc(S(=O)(=O)Nc2cc(OC)ccc2OC)cc1`, with 4.8% (inactive); and `COC(=O)CSc1cc(C)nc(SC)n1`, with -7.3% (inactive). In the case of `CCOc1cc(/C=N/n2cnnc2)c(Br)cc1O`, the cytotoxicity was 62.2% (active). Then `CC(=O)n1cc(Nc2ccccc2C(=O)O)c2ccccc21`, with 0.2% (inactive). For `Cc1nc2ccccc2n1-c1nc(-c2ccco2)cc(C(F)(F)F)n1` the value was 65.2% (active). As to `CC(=O)Nc1ccc2nc(-c3ccccn3)[nH]c2c1`, the cytotoxicity is 7.2% (inactive). For `CN(C(=O)c1cc2n(n1)C(C(F)(F)F)CC(c1ccco1)N2)c1ccccc1` (centres undefined) the value was 56.4% (active); for `O=C1CN(C(=O)c2ccccc2)c2ccccc2N1`, 1.9% (inactive).

For `COc1cccc(C(=O)Nc2ccc(F)cc2F)c1`, the cytotoxicity is -7.7% (inactive). Turning to `O=C1CC(c2ccncc2)c2cc3c(cc2N1)OCCO3` (centres undefined), the cytotoxicity is 5.6% (inactive).

Regarding `N#CC1C(C#N)N2CCCN2C1c1ccc(Cl)cc1` (centres undefined), the cytotoxicity was -17.9% (inactive). As to `Oc1ccc(-c2nc(-c3ccc(O)c(O)c3)cs2)cc1`, the cytotoxicity is 61.2% (active). For `CCN1CCN(Cc2nc3c(c(=O)[nH]c(=O)n3C)n2Cc2ccccc2Cl)CC1` the value was 4.2% (inactive); for `CC(=O)NC1=NN(C(C)=O)C2(CCCCC2)S1`, 0.7% (inactive); for `COc1ccc(C2CC(c3c(O)cc(C)oc3=O)=NCCS2)c(OC)c1` (centres undefined), 51.9% (active). As to `CCOC(=O)c1[nH]c2c(c1C)C(=O)CC(c1ccc(F)cc1)C2` (centres undefined), the cytotoxicity is 70.2% (active).

For `COc1ccc(NC(=O)CCN2CCCCC2)cc1`, the cytotoxicity was 9% (inactive). `CCN1/C(=C/c2ccc3ccccc3[n+]2CC)C=Cc2ccccc21`: the cytotoxicity is 54.3% (active). Take `c1ccc(-n2nnnc2SCCCSc2nc3ccccc3s2)cc1`: the cytotoxicity is 5.7% (inactive). With `CCn1cnc2cc(NS(=O)(=O)c3ccc(C)cc3)ccc21`, the cytotoxicity is 11.7% (inactive). For `O=C1C2CCCN2C(c2cccc(F)c2)N1c1cccc(Cl)c1` (centres undefined) the value was 8.3% (inactive). For `Cc1cccc(NS(=O)(=O)Cc2ccccc2)n1` the value was -2.7% (inactive); for `O=C(Cc1ccc(F)cc1)NCCc1ccccc1`, -6.5% (inactive); for `CC(C)CC(C(=O)NC1CCCC1)N(Cc1cccs1)C(=O)c1snc(C(N)=O)c1N` (centres undefined), -7.5% (inactive). `COc1ccc(C2C3=C(Nc4ncnn42)c2ccccc2CC3)cc1OC` (centres undefined): the cytotoxicity is -2.9% (inactive). Take `CCC(C)NS(=O)(=O)c1ccc(-c2csnn2)s1` (centres undefined): the cytotoxicity was -2.6% (inactive).

In the case of `Cn1c(=O)c2c(-c3ccccc3)n(-c3ccccc3O)cc2n(C)c1=O`, the cytotoxicity was 35.8% (inactive). For `C=CCn1c(SCc2c(C)noc2C)nc2ccccc2c1=O` the value was 60.3% (active); for `CCOC(=O)c1cccc(NC(=O)c2cccnc2)c1`, 0.2% (inactive); for `CC(C)(C)c1ccc(Oc2cccc(C3CC(=O)C(C4NCCc5ccccc54)C(=O)C3n3cncn3)c2)cc1` (centres undefined), -1.9% (inactive).

As for `CCn1c(SCC(=O)Nc2ccccc2)nc2c1c(=O)n(C)c(=O)n2C`, the cytotoxicity was -1.6% (inactive).
